# Assay results taken from PubChem BioAssay (NCATS).
# Inconclusive results are not listed. A call without a number means that no potency is given here. Calls of active or inactive are those of the source. The call rests on the fitted dose curve; in most records, active means well fitted curve in the direction sought with a large enough effect; inconclusive means small, poorly fitted or top-dose-only effect, or another doubt; inactive means no such curve, though single readings can be large; an effect the other way counts as inactive or inconclusive.
# What was measured:
# [1] = target: Metallo-beta-lactamase type 2 (Klebsiella pneumoniae) (UniProt C7C422); experiment: qHTS to identify inhibitors of the New Delhi Metallo-beta-lactamase (NDM): assay validation screen against the NCATS LOPAC Collection (AID 1794843); further: series mostly up to about 38 µM
# Procedure, shortened: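 Absorbance at 485 nm from nitrocefin turnover (50 uM solution added), read at plateau, gives the read-out. Compounds in DMSO were incubated first with 2 nM final NDM-1 in pH 7.0 HEPES buffer containing 1 uM ZnSO4 and 0.01% Tween20.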
# [2] = target: Glutathione peroxidase 1 (Homo sapiens) (UniProt P07203); experiment: Primary qHTS Assay for Inhibitors of Recombinant Selenoprotein Glutathione Peroxidase 1 (GPX1) (AID 1845191); further: nearly all actives have a fitted effect of over 65% in size
# Procedure, shortened: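 Recombinant GPX1 (10 nM final) was preincubated with compound for 30 min at room temperature, then reacted with 1 mM GSH, 0.5 mM CHP, 0.5 mM NADPH and 100 nM glutathione reductase; NADPH fluorescence (340/450 nm) was read at 0 and 15 min.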
# [3] = target: Phospholipid hydroperoxide glutathione peroxidase GPX4 (Homo sapiens) (UniProt P36969); experiment: Primary qHTS Assay for Inhibitors of Recombinant Selenoprotein Glutathione Peroxidase 4 (GPX4) (AID 1845192); further: nearly all actives have a fitted effect of over 65% in size
# Procedure, shortened: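 GR-coupled readout: 100 nM GR, 1 mM GSH, 0.5 mM NADPH; NADPH fluorescence (ex 340/em 450 nm) read at t=0 and after 15 min RT. GPX4 200 nM, preincubated 30 min with compound; substrate 0.5 mM CHP.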
# [4] = Quantitative High-Throughput drug screen in 47 multiple myeloma cell lines against the NCATS MIPE library collection: EJM_DSMZ cell viability assay (AID 1918926; further: nearly all actives have a fitted effect of over 30% in size; further: potency means the concentration at half of the fitted maximal effect)
# Procedure, shortened: (§1)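 CellTiter-Glo luminescence (ATP) after 48 h compound exposure, 37C/5% CO2; 500 cells/well; MIPE 4.0 approved/investigational drugs pinned in; DMSO = 100%, media only = 0% viability.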
# [5] = Quantitative High-Throughput drug screen in 47 multiple myeloma cell lines against the NCATS MIPE library collection: AMO1_DSMZ cell viability assay (AID 1918927; further: nearly all actives have a fitted effect of over 30% in size; further: potency means the concentration at half of the fitted maximal effect)
# Procedure, shortened: as §1
# [6] = Quantitative High-Throughput drug screen in 47 multiple myeloma cell lines against the NCATS MIPE library collection: Karpas620_DSMZ cell viability assay (AID 1918959); further: nearly all actives have a fitted effect of over 30% in size; further: potency means the concentration at half of the fitted maximal effect
# Procedure, shortened: as §1
# [7] = Quantitative High-Throughput drug screen in 47 multiple myeloma cell lines against the NCATS MIPE library collection: KMM1_JCRB cell viability assay (AID 1918960); further: nearly all actives have a fitted effect of over 30% in size; further: potency means the concentration at half of the fitted maximal effect
# Procedure, shortened: (§2)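 ATP readout (CellTiter-Glo), 48 h drug incubation, 37 °C/5% CO2, 500 cells per well; normalisation to DMSO (100%) and media-only (0%) controls.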
# [8] = Quantitative High-Throughput drug screen in 47 multiple myeloma cell lines against the NCATS MIPE library collection: JIM3_ECACC cell viability assay (AID 1918963; further: nearly all actives have a fitted effect of over 35% in size; further: potency means the concentration at half of the fitted maximal effect)
# Procedure, shortened: as §1
# [9] = Quantitative High-Throughput drug screen in 47 multiple myeloma cell lines against the NCATS MIPE library collection: JIM1_ECACC cell viability assay (AID 1918964; further: potency means the concentration at half of the fitted maximal effect)
# Procedure, shortened: as §1
# [10] = Quantitative High-Throughput drug screen in 47 multiple myeloma cell lines against the NCATS MIPE library collection: H1112_PLB cell viability assay (AID 1918967; further: nearly all actives have a fitted effect of over 30% in size; further: potency means the concentration at half of the fitted maximal effect)
# Procedure, shortened: as §1
# [11] = Quantitative High-Throughput drug screen in 47 multiple myeloma cell lines against the NCATS MIPE library collection: FR4_PLB cell viability assay (AID 1918924; further: nearly all actives have a fitted effect of over 35% in size; further: potency means the concentration at half of the fitted maximal effect)
# Procedure, shortened: as §1
# [12] = Quantitative High-Throughput drug screen in 47 multiple myeloma cell lines against the NCATS MIPE library collection: Delta47_JCRB cell viability assay (AID 1918925; further: nearly all actives have a fitted effect of over 45% in size; further: potency means the concentration at half of the fitted maximal effect)
# Procedure, shortened: as §1
# [13] = Quantitative High-Throughput drug screen in 47 multiple myeloma cell lines against the NCATS MIPE library collection: ARP1_JJKsccF8 cell viability assay (AID 1918928; further: nearly all actives have a fitted effect of over 40% in size; further: potency means the concentration at half of the fitted maximal effect)
# Procedure, shortened: as §2
# [14] = Quantitative High-Throughput drug screen in 47 multiple myeloma cell lines against the NCATS MIPE library collection: KHM11_PLB cell viability assay (AID 1918962); further: nearly all actives have a fitted effect of over 35% in size; further: potency means the concentration at half of the fitted maximal effect
# Procedure, shortened: as §1
# [15] = Quantitative High-Throughput drug screen in 47 multiple myeloma cell lines against the NCATS MIPE library collection: INA6_PLB cell viability assay (AID 1918965; further: nearly all actives have a fitted effect of over 55% in size; further: potency means the concentration at half of the fitted maximal effect)
# Procedure, shortened: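 Myeloma cells (500 per well) were exposed to MIPE 4.0 compounds by pin transfer and incubated 48 hours at 37C, 5% CO2. Viability was read as ATP by CellTiter-Glo luminescence, normalised to DMSO (100%) and media-only (0%) wells.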
# [16] = target: Luciferin 4-monooxygenase (Photinus pyralis) (UniProt P08659); experiment: Primary firefly luciferase (FLuc) qHTS assay for identification of artifact compounds. (AID 1845220); conditions: outcome: dose series up to 54.1 µM; further: series mostly up to about 54 µM; nearly all actives have a fitted effect of over 60% in size
# Procedure, shortened: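 In this counter-screen for luciferase artifacts, test compounds met substrate (10 uM each luciferin and ATP) before 10 nM enzyme started the reaction. Light output was measured 5 min later.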
# [17] = Primary fluorescence-based thiol-reactive (MSTI) qHTS assay for identification of artifact compounds. (AID 1845221);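 further: series mostly up to about 54 µM; thiol-reactive compounds lower the probe fluorescence signal; nearly all actives have a fitted effect of over 65% in size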
# Procedure, shortened: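 Thiol-reactive compounds detected by quenching of 4 uM MSTI fluorescence (525/598 nm) after 1 h room-temperature dark incubation in PBS pH 7.4, 2% DMSO. qHTS titration; percent inhibition Hill-fitted against Acetyl-MSTI/MSTI controls.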
# [18] = system: Nanoluciferase (engineered Oplophorus gracilirostris luciferase); experiment: Primary Nanoluciferase (NLuc) qHTS assay for identification of artifact compounds. (AID 1845222);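 further: NLuc secreted into diluted conditioned medium of S16 cells; series mostly up to about 54 µM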
# Procedure, shortened: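 Using secreted nanoluciferase in S16 culture medium (0.22 um filtered, 1:55 dilution), compounds were preincubated 15 min at RT. Signal was generated with Nano-Glo reagent (1:100) over 5 min.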
# [19] = Primary redox qHTS assay for identification of artifact compounds. (AID 1845223)
# Procedure, shortened: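 Amplex Red (25 uM) and HRP (250 mU/mL) in HBSS, with compounds for 15 min, then 250 uM DTT for 30 min, room temperature, dark. Fluorescence 525/598 nm read; normalized to DMSO and 10 uM DA3003; Hill fit.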
# [20] = Quantitative High-Throughput drug screen in 47 multiple myeloma cell lines against the NCATS MIPE library collection: ARD_JJKsccE7 cell viability assay (AID 1918929; further: potency means the concentration at half of the fitted maximal effect)
# Procedure, shortened: as §1
# Chain of Phospholipid hydroperoxide glutathione peroxidase GPX4 (Homo sapiens) (P36969 whole entry, looked up): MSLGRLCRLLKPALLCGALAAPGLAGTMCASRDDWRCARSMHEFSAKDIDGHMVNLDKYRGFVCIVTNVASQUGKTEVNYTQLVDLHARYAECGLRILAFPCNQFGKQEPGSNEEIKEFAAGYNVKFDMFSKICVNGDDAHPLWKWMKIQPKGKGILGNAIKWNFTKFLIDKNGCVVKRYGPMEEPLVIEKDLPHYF
# Chain of Metallo-beta-lactamase type 2 (Klebsiella pneumoniae) (C7C422 whole entry, looked up): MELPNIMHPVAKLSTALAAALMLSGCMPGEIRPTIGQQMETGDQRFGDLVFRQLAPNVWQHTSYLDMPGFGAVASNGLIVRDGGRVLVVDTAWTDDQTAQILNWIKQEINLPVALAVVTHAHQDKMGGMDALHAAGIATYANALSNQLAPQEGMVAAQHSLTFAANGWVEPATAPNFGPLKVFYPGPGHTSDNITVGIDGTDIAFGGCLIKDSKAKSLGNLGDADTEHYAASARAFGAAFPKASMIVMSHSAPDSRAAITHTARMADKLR
# Chain of Glutathione peroxidase 1 (Homo sapiens) (P07203 whole entry, looked up): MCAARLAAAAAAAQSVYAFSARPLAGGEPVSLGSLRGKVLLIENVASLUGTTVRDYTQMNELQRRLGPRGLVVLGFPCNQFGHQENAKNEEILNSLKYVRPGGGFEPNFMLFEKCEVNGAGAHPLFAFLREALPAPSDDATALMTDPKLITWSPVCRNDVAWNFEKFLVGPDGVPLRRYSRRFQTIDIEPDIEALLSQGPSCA
structure (smiles),measurement,setting,value
NCCCCCC(=O)O,outcome,[1],inactive
same,Potency,[2],inactive
same,Potency,[3],inactive
same,Potency,[4],inactive
same,Potency,[5],inactive
same,Potency,[6],inactive
same,Potency,[7],inactive
same,Potency,[8],inactive
same,Potency,[9],inactive
same,Potency,[10],inactive
NCCS(=O)(=O)O,outcome,[1],inactive
same,Potency,[3],inactive
same,Potency,[11],inactive
same,Potency,[12],inactive
same,Potency,[4],inactive
same,Potency,[5],inactive
same,Potency,[13],inactive
same,Potency,[7],inactive
Nc1nnc(-c2cccc(Cl)c2Cl)c(N)n1,outcome,[1],inactive
same,Potency,[3],inactive
same,Potency,[11],inactive
same,Potency,[12],23.5 µM (active)
same,Potency,[4],inactive
same,Potency,[13],inactive
same,Potency,[9],inactive
N[C@@H](Cc1c[nH]c2ccc(O)cc12)C(=O)O,outcome,[1],inactive
same,Potency,[3],inactive
same,Potency,[12],inactive
same,Potency,[4],inactive
same,Potency,[6],inactive
same,Potency,[7],18.7 µM (active)
same,Potency,[14],inactive
same,Potency,[9],inactive
same,Potency,[15],inactive
same,Potency,[10],inactive
CNCCCC12CCC(c3ccccc31)c1ccccc12,outcome,[1],inactive
same,Potency,[3],inactive
same,outcome,[16],inactive
same,outcome,[17],inactive
same,outcome,[18],inactive
same,outcome,[19],inactive
same,Potency,[11],20.9 µM (active)
same,Potency,[12],18.7 µM (active)
same,Potency,[5],23.5 µM (active)
same,Potency,[13],20.9 µM (active)
same,Potency,[6],26.4 µM (active)
same,Potency,[7],20.9 µM (active)
same,Potency,[14],26.4 µM (active)
same,Potency,[15],16.6 µM (active)
same,Potency,[10],26.4 µM (active)
CC#C[C@]1(O)CC[C@H]2[C@@H]3CCC4=CC(=O)CCC4=C3[C@@H](c3ccc(N(C)C)cc3)C[C@@]21C,outcome,[1],inactive
same,Potency,[3],inactive
same,Potency,[11],1.66 µM (active)
same,Potency,[12],0.59 µM (active)
same,Potency,[4],1.32 µM (active)
same,Potency,[5],0.743 µM (active)
same,Potency,[13],1.05 µM (active)
same,Potency,[20],2.64 µM (active)
same,Potency,[6],0.662 µM (active)
same,Potency,[7],1.05 µM (active)
same,Potency,[14],1.87 µM (active)
same,Potency,[8],1.18 µM (active)
same,Potency,[9],0.526 µM (active)
same,Potency,[15],0.662 µM (active)
same,Potency,[10],0.743 µM (active)
Cc1cc(C(C)(C)C)c(O)c(C)c1CC1=NCCN1,outcome,[1],inactive
same,Potency,[3],inactive
same,outcome,[16],inactive
same,outcome,[18],inactive
same,outcome,[19],inactive
same,Potency,[11],inactive
same,Potency,[12],inactive
same,Potency,[4],inactive
same,Potency,[5],inactive
same,Potency,[13],inactive
same,Potency,[6],inactive
same,Potency,[7],inactive
same,Potency,[14],inactive
same,Potency,[10],inactive
CS(=O)(=O)Nc1ccc([N+](=O)[O-])cc1Oc1ccccc1,outcome,[1],inactive
same,Potency,[3],inactive
same,Potency,[12],inactive
same,Potency,[4],inactive
same,Potency,[5],inactive
same,Potency,[13],11.8 µM (active)
same,Potency,[6],inactive
same,Potency,[7],inactive
same,Potency,[14],inactive
CN1C(C(=O)Nc2ccccn2)=C(O)c2ccccc2S1(=O)=O,outcome,[1],inactive
same,Potency,[2],inactive
same,Potency,[3],inactive
same,Potency,[4],inactive
same,Potency,[13],inactive
same,Potency,[20],inactive
same,Potency,[7],inactive
same,Potency,[10],inactive
O=C(CCCN1CCC(O)(c2ccc(Cl)cc2)CC1)c1ccc(F)cc1,outcome,[1],inactive
same,Potency,[2],inactive
same,Potency,[3],inactive
same,Potency,[4],inactive
same,Potency,[5],20.9 µM (active)
same,Potency,[13],23.5 µM (active)
same,Potency,[6],20.9 µM (active)
same,Potency,[15],18.7 µM (active)
same,Potency,[10],inactive
CCOC(=O)C(C)(C)Oc1ccc(Cl)cc1,outcome,[1],inactive
same,Potency,[3],inactive
same,Potency,[11],inactive
same,Potency,[12],inactive
same,Potency,[4],inactive
same,Potency,[13],inactive
same,Potency,[6],inactive
same,Potency,[7],inactive
same,Potency,[14],inactive
same,Potency,[8],inactive
same,Potency,[15],inactive
Fc1ccc([C@@H]2CCNC[C@H]2COc2ccc3c(c2)OCO3)cc1,outcome,[1],inactive
same,Potency,[2],inactive
same,Potency,[3],inactive
same,Potency,[4],inactive
same,Potency,[6],inactive
same,Potency,[10],10.5 µM (active)
CC(C)C(=O)Nc1ccc([N+](=O)[O-])c(C(F)(F)F)c1,outcome,[1],inactive
same,Potency,[3],inactive
same,Potency,[12],3.32 µM (active)
same,Potency,[4],1.48 µM (active)
same,Potency,[5],4.69 µM (active)
same,Potency,[13],inactive
same,Potency,[20],18.7 µM (active)
same,Potency,[6],1.05 µM (active)
same,Potency,[7],18.7 µM (active)
same,Potency,[14],6.62 µM (active)
same,Potency,[9],13.2 µM (active)
same,Potency,[15],6.62 µM (active)
same,Potency,[10],3.32 µM (active)
COc1nc(C)nc(Cl)c1NC1=NCCN1,outcome,[1],inactive
same,Potency,[3],inactive
same,Potency,[11],inactive
same,Potency,[12],11.8 µM (active)
same,Potency,[5],inactive
same,Potency,[13],inactive
same,Potency,[20],inactive
same,Potency,[6],inactive
same,Potency,[14],inactive
same,Potency,[9],inactive
same,Potency,[10],7.43 µM (active)
Cn1c(=O)c2c(ncn2C)n(C)c1=O,Potency,[3],inactive
same,Potency,[4],inactive
same,Potency,[5],inactive
same,Potency,[13],inactive
same,Potency,[6],inactive
same,Potency,[7],inactive
same,Potency,[14],inactive
same,Potency,[15],inactive
same,Potency,[10],inactive
COc1ccccc1OCC(O)CN1CCN(CC(=O)Nc2c(C)cccc2C)CC1 (configuration not stated),Potency,[3],inactive
same,Potency,[11],inactive
same,Potency,[4],inactive
same,Potency,[5],inactive
same,Potency,[13],inactive
same,Potency,[7],inactive
same,Potency,[9],inactive
same,Potency,[15],inactive
same,Potency,[10],inactive
CCC1(c2ccccc2)C(=O)NCNC1=O,Potency,[2],inactive
same,Potency,[3],inactive
same,Potency,[12],2.96 µM (active)
same,Potency,[4],inactive
same,Potency,[5],10.5 µM (active)
same,Potency,[13],inactive
same,Potency,[6],inactive
same,Potency,[14],5.26 µM (active)
same,Potency,[8],4.69 µM (active)
same,Potency,[15],3.32 µM (active)
same,Potency,[10],2.96 µM (active)
Clc1ccc2nsnc2c1NC1=NCCN1,outcome,[1],inactive
same,Potency,[3],inactive
same,Potency,[4],inactive
same,Potency,[7],inactive
same,Potency,[15],inactive
same,Potency,[10],inactive
CN1CCC(=C2c3ccccc3C=Cc3ccccc32)CC1,outcome,[1],inactive
same,Potency,[3],inactive
same,Potency,[12],9.35 µM (active)
same,Potency,[15],11.8 µM (active)
same,Potency,[10],11.8 µM (active)
C[C@@H]1CC(=O)NN=C1c1ccc(NN=C(C#N)C#N)cc1,Potency,[2],inactive
same,Potency,[3],inactive
same,Potency,[11],23.5 µM (active)
same,Potency,[12],18.7 µM (active)
same,Potency,[5],inactive
same,Potency,[13],23.5 µM (active)
same,Potency,[6],inactive
same,Potency,[7],inactive
same,Potency,[9],inactive
same,Potency,[15],18.7 µM (active)
same,Potency,[10],20.9 µM (active)
